Among the data in PubChem BioAssay (NCI) are growth values, retold here.

This is part of a sample that, as a whole, favours compounds with a hit. Of some 83,000 tested, about 20% had one in any assay.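 Results are percent growth after 48 hours of single-concentration exposure. 100 means growth as in untreated cells, lower positive values show inhibition; negative values down to -100 show cell death.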 A number with no mark means an inactive call. The source made the active and inactive calls.

The subject of this test is NCI-H23 lung. The test can be described thus: NCI-60 one-dose screen, 48 h (100 = growth as untreated, 0 = no growth, -100 = all killed). The note with it: 10 µM unless noted. On the procedure: Growth inhibition of the NCI-H23 human Non-Small Cell Lung tumor cell line is measured as a screen for anti-cancer activity. Cells are grown in 96 well plates and exposed to the test compound for 48 hours. Compounds are tested at a single concentration, which is 10^-5 M for most compounds. The reported endpoint is percent growth (GI% or GIPRCNT), where numbers from 0 - 100% represent growth inhibition, and numbers from -100% - 0 represent cell death. For example, a value of 40 represents 60% growth inhibition. A value of 0 means no net growth occurred over the course of the experiment. A value of -40 indicates 40% of cells at the beginning of the experiment died by the end of the experiment. A value of -100 means all cells are dead at the end of the experiment.
NCI-60 Human Tumor Cell Lines Screen was performed using the standard one-dose NCI protocol, which is described in more detail at https://dtp.cancer.gov/discovery_development/nci-60/default.htm.
Compounds with GIPRCNT values below 10 were considered active. Activity score was based on GIPRCNT using the following formula: […]
Score is 0 for GIPRCNT values of 100 or above, 50 for GIPRCNT values of 0, and 100 for GIPRCNT values of -100.
For `COc1ccc(-c2nc(SCC(C)C)nc(Nc3ccc([N+](=O)[O-])cc3)c2C#N)cc1`, the growth was 98.5%.
Take `NC(CSC(c1ccccc1)(c1ccccc1)c1ccccc1)C(=O)NCC(=O)O` (stereo not given): the growth was 86.3%.
Next, `CC(=O)Nc1nc(C)c(C(=O)NNS(=O)(=O)c2ccccc2)s1`: 109%; `CCCCCCCCCC[N+](C)(C)N`: 104%; `CC(=O)OCC(=O)[C@@]1(O)[C@H](C)C[C@H]2[C@@H]3C=C(C)C4=Cc5c(cnn5-c5ccc(F)cc5)C[C@]4(C)[C@H]3[C@@H](O)C[C@@]21C`: -28.2% (active).
The result for `C/C(CCC(=O)O)=N/Nc1ccc([N+](=O)[O-])cc1` reads 87.8%; that for `Cc1ccc(C(=O)C(Br)C(Br)c2ccccc2)cc1` (stereo not given), 114%; that for `O=C1C(Cl)=C(SC2=NCCN2)C(=O)c2ccccc21`, 2.92% (active).
Consider `CCCCCC(=C/c1ccccc1)/C=N/N=C(N)N`, for which the growth is 44.6%.
The result for `CCOC(=O)c1cc(-c2ccc(OC)cc2)[nH]c1NNC(=O)CCOC` reads 114%; that for `O=C(CCCC(=O)Nc1ccc(Cn2nnc3cc(Cl)c(Cl)cc32)cc1)Nc1ccc(CN2N=NC3C=C(Cl)C(Cl)=CC32)cc1` (stereo not given), 62.2%.
On to `O=C(N/N=C\c1ccc(-c2ccc(Br)cc2)o1)c1cc2oc(-c3cccc(C(F)(F)F)c3)cc2[nH]1`, for which the growth is 96.8%.
The result for `COc1ccc(CN2C(=O)/C(=C\C(=O)c3ccc(OCCN4CCCCC4)cc3)c3ccccc32)cc1` reads 74.5%.
Next, `CCOC(=O)C1=C(C(F)(F)F)NC(=O)NC1CN1C(=O)c2ccccc2C1=O` (stereo not given): 99.3%; `CC(=O)Nc1ccc(S(=O)(=O)Cl)cc1`: 112%.
As for `C[C@]12CC[C@H]3[C@@H](CC[C@H]4C[C@@H](O)CC[C@@]43C)[C@@H]1CC(=O)C2`, the growth is 99.9%.
As to `FC(F)(F)c1cccc(-c2[nH]ncc2-c2nnnn2-c2ccccc2)c1`, the growth was 73.9%.
In the case of `CCCCCCCCCCCCCCCCC(=O)O.CCCCCCCCCCCCCCCCCC(=O)O.CCCCCCCCCCCCCCCCCC(=O)O.CCCCCCCCCCCCCCCCCC(=O)O.CCCCCCCCCCCCCCCCCC(=O)O.CO[CH-]OC12COC1CC(O)C1(C)C(O)C(OC(C)O)C3=C(C)C(OC(=O)C(O)C([NH-])c4ccccc4)CC(O)(C(OC(=O)c4ccccc4)C21)C3(C)C.[Cu+].[Zn].[Zn].[Zn].[Zn].[Zn]` (stereo not given), the growth is 43.6%.
Next, `COc1ccc(-c2nc(Nc3nc4ccccc4[nH]3)nc(N)c2C#N)cc1`: 100%; `O=C1/C(=C/c2ccc(Cl)cc2)CCC/C1=C\c1ccc(Cl)cc1`: 70.7%; `CCOC(=O)C1=C(C(F)(F)F)NC(=S)NC1CN1C(=O)c2ccccc2C1=O` (stereo not given): 87.5%.
The result for `CCOC(=O)c1c(C)oc2ncnc(Nc3ccc(C(=O)NCCc4ccccc4)cc3)c12` reads 81.8%; that for `CCCCCCCCCCCCCCCCCCOP(=O)(O)O`, 106%.
For the molecule `CCOC(=O)c1cc(C(=O)c2ccc(Br)cc2)n2cc(C)cc(C)c12`, the growth was 95.2%.
In the case of `Cc1ccc(CC(=O)O)c(C)c1`, the growth was 91.3%.
The result for `O=S(=O)(O)CCI` reads 102%.
The result for `O=P(OCCCl)(OCCCl)C(O)c1ccccc1Cl` (stereo not given) reads 106%; that for `CC[C@H](Nc1ncnc2nc[nH]c12)c1nc2cccc(NCc3ccc(C(=O)NO)nc3)c2c(=O)n1-c1ccccc1`, 41.1%; that for `COc1cccc2c1n([O-])c1cccc(OC)c1[n+]2=O`, 58.8%.
Next, `CC(C)OCC1CO1` (stereo not given): 110%; `CC1(C)Oc2cc3oc(=O)ccc3cc2C[C@@H]1OCCOS(=O)(=O)c1ccc(C#N)cc1`: 91.8%.
With `COc1cc2c(c3c1c(=O)c1cccc(F)c1n3C)C=CC(C)(C)O2`, the growth was 99%.
The result for `Nc1ccc(N=Nc2ccccc2)c2cc(S(=O)(=O)O)ccc12` reads 91.4%; that for `N#Cc1ccc(NC2c3ccccc3CC2O)cc1` (stereo not given), 101%; that for `CC(C)OC(=O)Nn1cnc2ccccc21`, 98.4%.
Next, `Cc1cc2cn3c4ccc(O)cc4nc(N)c3c2cc1C`: 26.8%.
The result for `COC(=O)c1ccc2[nH]c(O)c(C(=Nc3ccc(N(C)C(=O)CN4CCN(C)CC4)cc3)c3ccc(C)cc3)c2c1` reads -9.95% (active).
For the molecule `CC(=O)Nc1nc(C)c(C(=O)NNC(=O)Nc2ccccc2)s1`, the growth was 102%.
As to `COc1cc2ncnc(-n3ncc4cc(NC(=O)Nc5ccc(Cl)c(C)c5)ccc43)c2cc1OC`, the growth is 95.5%.
The result for `Cc1cc(CSc2ccc(Cl)cc2)ccc1N` reads 99.2%.
